# Data: PubChem BioAssay
# Several values for one entry are separate records, joined by “and”; a condition that tells them apart may be missing. Equal values may be shown once. Inconclusive results are not listed. Activity calls are given as the source filed them.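 The calls were made as follows, unless noted: active = compounds whose cell count with miR-34 switched on is under 0.7 times the count with it off; inactive = the rest.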
# Assays:
# [1] = liver-stage malaria parasite growth inhibition, primary screen, cell-based, HepG2, luciferase luminescence, HepG2 viability (AID 624349; in the data active = parasite load remaining mostly below about 12%, no sharp cut-off; inactive = mostly above about 10%;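 also: 100% = mean of DMSO negative control wells on the same plate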); conditions: P. berghei liver stage in HepG2, luciferase luminescence, concentration not given here; parasite load remaining: stronger effect = lower value; viability: measured here: HepG2 viability without parasites
# [2] = tested on: Aerobactin synthetase IucA (Klebsiella pneumoniae); assay: IucA aerobactin synthetase inhibitors, biochemical, Tocris library, absorbance (AID 1345561; call rule not given here;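 also: 100% = enzyme without compound and 0% = no enzyme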); conditions: purified IucA enzyme assay, absorbance (OD) read-out; stronger effect = lower value;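 tested at 8 µM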
# [3] = sensitizers of A549 cells to miR-34 induction, primary screen, imaging, A549 dox-inducible miR-34, nuclei and caspase counts (AID 1347080); conditions: A549 miR-34 inducible, Hoechst nuclei count, 48 h
# [4] = viability rescue of complex I mutant cybrids, primary screen, cell-based, galactose medium, ATP luminescence (AID 1645843;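 active = z-score of at least 1.8 in each of two replicates, scored against plate mean and spread of sample wells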;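 also: positive z means more ATP and so rescue of galactose-driven cybrid death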); conditions: complex I mutant cybrid cells, 72 h, stronger effect = higher value
# [5] = LFS_MB_P medulloblastoma growth inhibition, cell-based, chromothripsis tumors, cisplatin or BGB combos (AID 1671449; in the data active = inhibition above about 80%;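 also: cells exposed for 96 hours; 0% = vehicle DMSO and 100% = killing by high DMSO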); conditions: LFS_MB_P medulloblastoma cells
# [6] = HDN33 neuroblastoma growth inhibition, cell-based, chromothripsis tumors, cisplatin or BGB combos (AID 1671450; in the data active = inhibition above about 80%;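 also: cells exposed to compound for four days; 0% = vehicle DMSO and 100% = cell killing by high DMSO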); conditions: HDN33 neuroblastoma cells, stronger effect = higher value
# [7] = ICB984 medulloblastoma cell growth inhibition, synergistic combos for chromothripsis tumors, cisplatin or BGB combos (AID 1671451; call rule not given here;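 also: cells exposed for 96 hours before readout; 0% = vehicle DMSO and 100% = killing by high DMSO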); conditions: ICB984 medulloblastoma cells, drug combinations, stronger effect = higher value
# [8] = HTB85 osteosarcoma cell growth inhibition, synergistic combos for chromothripsis tumors, BGB or cisplatin IC20 combos (AID 1671453; in the data active = inhibition above about 80%;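 also: cells exposed for 96 hours before readout; 0% = vehicle DMSO and 100% = high DMSO killing control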); conditions: HTB85 osteosarcoma cells, drug combinations, stronger effect = higher value
# [9] = growth inhibition of DIPG glioma cells, dose response, cell-based, SU-DIPG-XVII, MIPE5.0, CellTiter-Glo, qHTS (AID 1347060; cut-off not given, nearly all actives have AC50 up to about 26 µM;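 also: cells exposed to compound for 48 hours before viability readout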); conditions: SU-DIPG-XVII viability, CellTiter-Glo ATP luminescence
# [10] = stronger effect = lower value, cell number ratio, induced over uninduced
# [11] = measured here: relative caspase fold change +Dox/-Dox
# [12] = measured here: total cells with miR-34 induction, stronger effect = lower value
# [13] = measured here: total cells without miR-34 induction
smiles,measurement,setting,value
O=c1cc(N2CCOCC2)oc2c1ccc1ccccc12,parasite load remaining,[1],36.5% (inactive)
same,viability,[1],108%
same,remaining activity,[2],119% (inactive)
same,fold change,[3]; [10],1.08 (inactive)
same,fold change,[3]; [11],1.44
same,cell count,[3]; [12],6910
same,cell count,[3]; [13],6380
same,z-score,[4],1.36 (inactive)
same,inhibition,"[5]; at 0.5 µM, stronger effect = higher value",-16% (inactive)
same,inhibition,"[5]; measured here: combination with BGB IC20, at 0.005 µM",-21.9%
same,inhibition,"[5]; measured here: combination with BGB IC40, at 0.005 µM",39.3%
same,inhibition,"[5]; measured here: combination with BGB IC40, at 0.05 µM",-14.5%
same,inhibition,"[5]; measured here: combination with cisplatin, at 0.5 µM, stronger effect = higher value",-18.2%
same,inhibition,"[5]; measured here: combination with cisplatin, at 5 µM, stronger effect = higher value",6.61%
same,inhibition,"[6]; BGB combo, at 5 µM",-27.9%
same,inhibition,[6]; at 0.5 µM,5.72% (inactive)
same,inhibition,"[6]; cisplatin combo, at 5 µM",-6.14%
same,inhibition,"[6]; measured here: with BGB IC20 combination, at 0.5 µM",-2.44%
same,inhibition,"[6]; measured here: with cisplatin IC20 combination, at 0.5 µM",15.8%
same,inhibition,"[6]; single agent, at 5 µM",4.04%
same,inhibition,"[7]; BGB IC20 combo, at 0.005 µM",3.18%
same,inhibition,"[7]; BGB IC40 combo, at 0.005 µM",-0.874%
same,inhibition,"[7]; BGB IC40 combo, at 0.05 µM",-4.91%
same,inhibition,[7]; at 0.5 µM,-11.2% (inactive)
same,inhibition,"[7]; cisplatin combo, at 0.05 µM",-10.2%
same,inhibition,"[7]; cisplatin combo, at 0.5 µM",-14.9%
same,inhibition,"[7]; cisplatin combo, at 5 µM",-15.9%
same,inhibition,"[7]; measured here: 5 uM single agent, at 5 µM",0.403%
same,inhibition,[8]; at 0.5 µM,-0.76% (inactive)
same,inhibition,"[8]; measured here: with BGB IC20, at 0.5 µM",5.35%
same,inhibition,"[8]; measured here: with BGB IC20, at 5 µM",11.2%
same,inhibition,"[8]; measured here: with cisplatin IC20, at 0.5 µM",-3.29%
same,inhibition,"[8]; measured here: with cisplatin IC20, at 5 µM",1.5%
same,inhibition,"[8]; single agent, at 5 µM",5%
N#C/C(=C\c1ccc(O)c(O)c1)C(=O)NCCCc1ccccc1,remaining activity,[2],98.4% (inactive)
same,fold change,[3]; [10],0.871 (inactive)
same,fold change,[3]; [11],1.07
same,cell count,[3]; [12],7250
same,cell count,[3]; [13],8330
same,z-score,[4],-0.64 (inactive)
FC(F)(F)c1cc(CO[C@H]2CCCN[C@H]2c2ccccc2)cc(C(F)(F)F)c1,remaining activity,[2],112% (inactive)
same,fold change,[3]; [10],1.01 (inactive)
same,fold change,[3]; [11],0.987
same,cell count,[3]; [12],2150
same,cell count,[3]; [13],2140
same,z-score,[4],-0.8 (inactive)
O=C(Cc1ccccc1)Nc1nc2ccc(Cl)cc2c2nc(-c3ccco3)nn12,remaining activity,[2],112% (inactive)
same,fold change,[3]; [10],1 (inactive)
same,fold change,[3]; [11],0.707
same,cell count,[3]; [12],7840
same,cell count,[3]; [13],7820
same,z-score,[4],0.635 (inactive)
CC[C@@H](C)[C@H]1O[C@]2(CC[C@@H]1C)C[C@@H]1C[C@@H](C/C=C(\C)[C@@H](O[C@H]3C[C@H](OC)[C@@H](O[C@H]4C[C@H](OC)[C@@H](O)[C@H](C)O4)[C@H](C)O3)[C@@H](C)/C=C/C=C3\CO[C@@H]4[C@H](O)C(C)=CC(C(=O)O1)[C@]34O)O2 (stereo partly specified) (tested in a mixture with another compound),remaining activity,[2],124% (inactive)
same,fold change,[3]; [10],0.987 (inactive)
same,fold change,[3]; [11],1.53
same,cell count,[3]; [12],507
same,cell count,[3]; [13],514
same,z-score,[4],-1.04 (inactive)
CS(=O)(=O)c1ccc(Cn2c3c(c4cc(F)cc(F)c42)CCCC3CC(=O)O)cc1 (stereo unspecified),remaining activity,[2],110% (inactive)
same,fold change,[3]; [10],0.908 (inactive)
same,fold change,[3]; [11],0.675
same,cell count,[3]; [12],8590
same,cell count,[3]; [13],9460
same,z-score,[4],0.655 (inactive)
O=c1cc(N2CCOCC2)nc2c3ccccc3ccn12,parasite load remaining,[1],31.9% (inactive)
same,viability,[1],94.8%
same,remaining activity,[2],126% (inactive)
same,fold change,[3]; [10],0.935 (inactive)
same,fold change,[3]; [11],1.52
same,cell count,[3]; [12],8560
same,cell count,[3]; [13],9160
same,z-score,[4],1.56 (inactive)
Clc1ccc(CCCOCCCN2CCCCC2)cc1,remaining activity,[2],105% (inactive)
same,fold change,[3]; [10],0.895 (inactive)
same,fold change,[3]; [11],1.39
same,cell count,[3]; [12],7600
same,cell count,[3]; [13],8480
same,z-score,[4],-0.64 (inactive)
c1ccc2sc(N3CCN(Cc4ccc5c(c4)OCO5)CC3)nc2c1,remaining activity,[2],98.7% (inactive)
same,fold change,[3]; [10],0.958 (inactive)
same,fold change,[3]; [11],0.859
same,cell count,[3]; [12],9100
same,cell count,[3]; [13],9500
same,z-score,[4],-0.155 (inactive)
N#C/C(=C\c1ccc(O)c(O)c1)C(=O)Nc1ccccc1,remaining activity,[2],117% (inactive)
same,fold change,[3]; [10],1.02 (inactive) and 0.911 (inactive)
same,fold change,[3]; [11],0.933 and 1.77
same,cell count,[3]; [12],7050 and 7400
same,cell count,[3]; [13],6920 and 8120
same,z-score,[4],-1.14 (inactive) and -0.745 (inactive)
Cc1cccc(C)c1NC(=O)C[N+](C)(C)C,remaining activity,[2],109% (inactive)
same,fold change,[3]; [10],1 (inactive)
same,fold change,[3]; [11],0.946
same,cell count,[3]; [12],9170
same,cell count,[3]; [13],9160
same,z-score,[4],-0.035 (inactive)
Cc1nc2sccn2c(=O)c1CCN1CCC(=C(c2ccccc2)c2ccc(F)cc2)CC1,remaining activity,[2],120% (inactive)
same,fold change,[3]; [10],0.974 (inactive)
same,fold change,[3]; [11],1.11
same,cell count,[3]; [12],7180
same,cell count,[3]; [13],7370
same,z-score,[4],-0.655 (inactive)
COc1ccc2[nH]c(I)c(CCNC(C)=O)c2c1,remaining activity,[2],98.4% (inactive)
same,fold change,[3]; [10],0.928 (inactive)
same,fold change,[3]; [11],0.922
same,cell count,[3]; [12],8770
same,cell count,[3]; [13],9460
same,z-score,[4],0.09 (inactive)
Ic1cc(-c2ccccc2)ncn1,remaining activity,[2],120% (inactive)
same,fold change,[3]; [10],0.965 (inactive)
same,fold change,[3]; [11],1.73
same,cell count,[3]; [12],8200
same,cell count,[3]; [13],8500
same,z-score,[4],0.11 (inactive)
COC(=O)c1c(-c2cc(OC)c(OC)c(OC)c2)c2ccnc(OCc3ncccn3)c2c(=O)n1Cc1ccnc(C)c1,remaining activity,[2],117% (inactive)
same,fold change,[3]; [10],0.972 (inactive)
same,fold change,[3]; [11],0.845
same,cell count,[3]; [12],8000
same,cell count,[3]; [13],8240
same,z-score,[4],-0.06 (inactive)
COc1ccc(S(=O)(=O)N2c3ccc(Cl)cc3[C@](O)(c3ccccc3Cl)[C@@H]2C(=O)N2CCC[C@H]2C(N)=O)cc1OC,remaining activity,[2],97.7% (inactive)
same,fold change,[3]; [10],0.908 (inactive)
same,fold change,[3]; [11],1.22
same,cell count,[3]; [12],8610
same,cell count,[3]; [13],9480
same,z-score,[4],0.855 (inactive)
CC(C)[C@H](CO)Nc1nc(Nc2cc(N)cc(Cl)c2)c2ncn(C(C)C)c2n1,parasite load remaining,[1],38.5% (inactive)
same,viability,[1],101%
same,remaining activity,[2],103% (inactive)
same,fold change,[3]; [10],1.06 (inactive)
same,fold change,[3]; [11],1.14
same,cell count,[3]; [12],1230
same,cell count,[3]; [13],1160
same,z-score,[4],-0.555 (inactive)
Cc1cc(/C(=C\Nc2ccc(Cl)cc2)C(=O)Nc2ccc(Cl)cc2)on1,remaining activity,[2],122% (inactive)
same,fold change,[3]; [10],0.913 (inactive)
same,fold change,[3]; [11],0.914
same,cell count,[3]; [12],7920
same,cell count,[3]; [13],8680
same,z-score,[4],0.03 (inactive)
CCCCC(=O)OCC(=O)[C@]1(O)Cc2c(O)c3c(c(O)c2[C@@H](O[C@H]2C[C@H](NC(=O)C(F)(F)F)[C@H](O)[C@H](C)O2)C1)C(=O)c1c(OC)cccc1C3=O,AC50,[9],1660 nM (active)
